Results on 20 molecules are retold here after PubChem BioAssay (NCI).

Molecules are shown by their SMILES. About 79,000 compounds went through this panel and 15% of them were active in at least one assay; those are over-represented in the sample as a whole. A number with no mark means an inactive call. Activity calls are given as the source filed them. Cut-off read from the data, not from the text of the source: active = growth inhibition above about 70%; inactive = the rest.

The nature of assay [1]: NCI Yeast Anticancer Drug Screen. Data for the rad50 strain (AID 155).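 Note: 0% = growth of vehicle-only cultures of the same strain.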 Conditions: S. cerevisiae rad50 strain growth inhibition; at 50.0 µM; stronger effect = higher value. The essentials:
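Cells are treated with compound, grown, and their growth is then scored against vehicle-only cultures of the same repair-deficient yeast strain.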

Assay [2] can be described thus: NCI Yeast Anticancer Drug Screen. Data for the mec2-1 strain (AID 157). Conditions: S. cerevisiae mec2-1 strain, at 50.0 µM, stronger effect = higher value. The essentials: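 Test agents were screened against the mec2-1 yeast strain, with defined DNA repair or cell cycle alteration. Growth was scored as inhibition against vehicle-only controls.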
Assay [3] is described as follows: NCI Yeast Anticancer Drug Screen. Data for the sgs1 mgt1 strain (AID 161).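 Note: 0% = growth of cultures given vehicle only.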 Conditions: S. cerevisiae sgs1 mgt1 strain, at 50.0 µM, stronger effect = higher value. An outline of the steps:
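Test agents were incubated with a DNA-repair-mutant yeast strain. Growth was then read and compared against vehicle-treated controls.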

The nature of assay [4]: NCI Yeast Anticancer Drug Screen. Data for the cln2 rad14 strain (AID 165).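 Note: 0% = growth equal to vehicle treated cultures.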 Conditions: S. cerevisiae cln2 rad14 strain, at 50.0 µM, stronger effect = higher value. The essentials: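 Growth of compound-exposed yeast (cln2 rad14 genotype) measured and expressed as inhibition relative to vehicle.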
Assay [5] can be described thus: NCI Yeast Anticancer Drug Screen. Data for the bub3 strain (AID 167). Conditions: S. cerevisiae bub3 mutant strain, at 50.0 µM, stronger effect = higher value. The essentials: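 Part of a panel of yeast mutants defective in DNA damage repair or cell cycle regulation. Each strain is grown with compound, and inhibition is calculated relative to solvent-treated cultures.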
Assay [6] can be described thus: NCI Yeast Anticancer Drug Screen. Data for the mlh1 rad18 strain (AID 175). Conditions: S. cerevisiae mlh1 rad18 strain growth inhibition; at 50.0 µM; stronger effect = higher value. An outline of the steps:
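In this whole-cell yeast screen, a strain with altered DNA damage repair is challenged with compound, and its growth is measured against matched vehicle-treated controls.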

Regarding `O=C(OCC(Cl)(Cl)Cl)N1[C@@H]2C=C[C@@H](N1C(=O)OCC(Cl)(Cl)Cl)[C@@]13CCCCC21O3` (stereo not given in full), the growth inhibition in assay [1] is -55.7%; in assay [2], 5.15%; in assay [3], 0.45%; in assay [4], 1.8%; in assay [5], -4.95%; in assay [6] it was 1.65%.

Turning to `CC(OS(C)(=O)=O)C(C)OS(C)(=O)=O` (stereo not given), the growth inhibition in assay [1] is 2.4%; in assay [2], -9.35%; in assay [3], -11.7%; in assay [4] it was -10.4%; in assay [5] it was 0.95%; in assay [6], -19.6%.

As for `CCCCOC1OC[N+](C)(C)CC1(C)C` (stereo not given), the growth inhibition in assay [1] was 20.2%; in assay [2] it was -2.65%; in assay [3], -10.1%; in assay [4], 3.7%; in assay [5], -0.45%; in assay [6], 26.2%.

For the molecule `CN(C)C(=O)c1cccc(C2CCCCC2)c1O`, the growth inhibition is -10.8% in assay [1]; 1.85% in assay [2]; 14.6% in assay [3]; -81.4% in assay [4]; -18.6% in assay [5]; -14.7% in assay [6].

Consider `O=C(Nc1ccc(Cl)cc1)Nc1nnc2nc(CC(=O)c3ccc4ccccc4c3)c(=O)[nH]n12`, for which the growth inhibition in assay [1] is 12.9%; in assay [2], 9.45%; in assay [3], 2.2%; in assay [4], -16.3%; in assay [5], 21.8%; in assay [6], 1.3%.

With `O=C1c2ccccc2CC12Cc1ccccc1C2`, the growth inhibition in assay [1] is 2.05%; in assay [2] it was -17.4%; in assay [3], -3.85%; in assay [4], -15.3%; in assay [5], -29.7%; in assay [6], 0.15%.

Turning to `C=C1C2CC3CCC2C(OC(=O)c2ccccc2C(=O)O)C13` (stereo not given), the growth inhibition was -0.45% in assay [1]; -11.2% in assay [2]; 1.4% in assay [3]; 14.8% in assay [4]; -2.2% in assay [5]; -19.3% in assay [6].

As to `COc1ccc(/C=[N+](\[O-])[C@H](COCc2ccccc2)c2ccccc2)cc1`, the growth inhibition in assay [1] is 18.4%; in assay [2] it was -18.3%; in assay [3], 0.05%; in assay [4], -1.6%; in assay [5] it was 6.6%; in assay [6], 4.3%.

In the case of `CC(=O)c1ccc(N=C2C=CC(=O)O2)cc1`, the growth inhibition in assay [1] was 6.85%; in assay [2], -14.9%; in assay [3] it was -11.1%; in assay [4], -21.5%; in assay [5] it was -4.65%; in assay [6] it was 7.65%.

On to `COC1OC2COC(c3ccccc3)OC2C(OC(=O)c2ccc([N+](=O)[O-])cc2)C1OS(=O)(=O)c1ccc(C)cc1` (stereo not given), for which the growth inhibition in assay [1] was 39.6%; in assay [2], 17.2%; in assay [3], 21.6%; in assay [4] it was 25.1%; in assay [5], 0.7%; in assay [6], 15.8%.

As to `COc1nc(NC2OC(CO)C(O)C(O)C2O)c(Br)c(=O)n1C` (stereo not given), the growth inhibition is 4.4% in assay [1]; -1.15% in assay [2]; -3.6% in assay [3]; -4.1% in assay [4]; 0.75% in assay [5]; 23% in assay [6].

As to `CC(=O)Nc1ccc(C(=O)NN2C(=O)CSC2c2ccc(O)cc2)cc1` (stereo not given), the growth inhibition in assay [1] was -36%; in assay [2] it was -36.1%; in assay [3] it was -44.5%; in assay [4], -15.7%; in assay [5] it was -30.2%; in assay [6] it was -49.7%.

With `CO/C=C(/C#N)S(=O)(=O)/C(C#N)=C/OC`, the growth inhibition is 32.5% in assay [1]; 37.3% in assay [2]; 34% in assay [3]; 4.65% in assay [4]; 24.9% in assay [5]; 15.9% in assay [6].

`O=C1/C(=C/c2ccccc2)CN(C(=O)OCC(Cl)(Cl)Cl)C/C1=C\c1ccccc1`: the growth inhibition in assay [1] was 2.6%; in assay [2], 7.3%; in assay [3], -31.4%; in assay [4], 4.9%; in assay [5], -11%; in assay [6], -57.7%.

In the case of `N[C@@H](C[C@H]1CCC(=O)[C@@H]2O[C@H]12)C(=O)O`, the growth inhibition is -1.5% in assay [1]; -12.8% in assay [2]; -12.5% in assay [3]; 0.35% in assay [4]; 13.2% in assay [5]; -10.9% in assay [6].

As for `NC(=O)/C(=N/O)c1ccccc1`, the growth inhibition is -1.85% in assay [1]; 13.2% in assay [2]; 1.7% in assay [3]; 1.25% in assay [4]; -1.2% in assay [5]; -7.6% in assay [6].

Regarding `Cc1cccc(-c2c3ccccc3cc3ccccc23)c1`, the growth inhibition is 6.35% in assay [1]; 14.2% in assay [2]; 7.55% in assay [3]; -3.1% in assay [4]; 2.35% in assay [5]; 11.6% in assay [6].

Regarding `CC(=O)CC(C)=NCCN=C(C)CC(C)=O.[Cu]`, the growth inhibition in assay [1] was 86.2% (active); in assay [2], 64.2%; in assay [3] it was 75.7% (active); in assay [4], 84.4% (active); in assay [5], 71.8% (active); in assay [6], 82% (active).

Consider `CCOC(=O)C1CC(=O)C=C2CCCCC21` (stereo not given), for which the growth inhibition in assay [1] was -4.05%; in assay [2], -27.7%; in assay [3], -7.55%; in assay [4] it was 5.35%; in assay [5] it was -30.1%; in assay [6], 13.4%.

For `Cc1cc(Cc2ccc(N)c(C)c2)ccc1N`, the growth inhibition was 3.4% in assay [1]; 0.9% in assay [2]; -12.8% in assay [3]; -52.9% in assay [4]; -19% in assay [5]; -2.45% in assay [6].
